Screening data: PubChem BioAssay, National Center for Advancing Translational Sciences (NCATS)
Hits are enriched below; roughly 12% of the tested compounds scored in any of these assays.
HP1b binding inh – HP1-beta chromodomain-methylated histone interaction inhibition | AlphaScreen HP1-beta / biotin-H3K9me3 peptide binding | 390,000 tested, 0.56% active | P83916 | Potency, µM (series often up to 114 µM), usual class: inhibitors; note: nearly all actives have a fitted effect of over 70% in size
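Compound inhibition of the preformed complex between 50 nM HP1-beta and 50 nM biotinylated H3K9me3 peptide was read by AlphaScreen. Buffer was PBS pH 7.4 with 0.01% Tween-20. Incubations ran 30 min at room temperature, with 10 ug/mL donor/acceptor beads.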
BAZ2B inh – inhibitors of human BAZ2B bromodomain | Q9UIF8 | AlphaScreen BAZ2B-H3K14Ac peptide displacement | Potency, µM (series often up to 114 µM), hits mostly inhibitors | 360,000 tested, 4.4% active; note: nearly all actives have a fitted effect of over 60% in size
Target sequence (Q9UIF8 whole entry, looked up): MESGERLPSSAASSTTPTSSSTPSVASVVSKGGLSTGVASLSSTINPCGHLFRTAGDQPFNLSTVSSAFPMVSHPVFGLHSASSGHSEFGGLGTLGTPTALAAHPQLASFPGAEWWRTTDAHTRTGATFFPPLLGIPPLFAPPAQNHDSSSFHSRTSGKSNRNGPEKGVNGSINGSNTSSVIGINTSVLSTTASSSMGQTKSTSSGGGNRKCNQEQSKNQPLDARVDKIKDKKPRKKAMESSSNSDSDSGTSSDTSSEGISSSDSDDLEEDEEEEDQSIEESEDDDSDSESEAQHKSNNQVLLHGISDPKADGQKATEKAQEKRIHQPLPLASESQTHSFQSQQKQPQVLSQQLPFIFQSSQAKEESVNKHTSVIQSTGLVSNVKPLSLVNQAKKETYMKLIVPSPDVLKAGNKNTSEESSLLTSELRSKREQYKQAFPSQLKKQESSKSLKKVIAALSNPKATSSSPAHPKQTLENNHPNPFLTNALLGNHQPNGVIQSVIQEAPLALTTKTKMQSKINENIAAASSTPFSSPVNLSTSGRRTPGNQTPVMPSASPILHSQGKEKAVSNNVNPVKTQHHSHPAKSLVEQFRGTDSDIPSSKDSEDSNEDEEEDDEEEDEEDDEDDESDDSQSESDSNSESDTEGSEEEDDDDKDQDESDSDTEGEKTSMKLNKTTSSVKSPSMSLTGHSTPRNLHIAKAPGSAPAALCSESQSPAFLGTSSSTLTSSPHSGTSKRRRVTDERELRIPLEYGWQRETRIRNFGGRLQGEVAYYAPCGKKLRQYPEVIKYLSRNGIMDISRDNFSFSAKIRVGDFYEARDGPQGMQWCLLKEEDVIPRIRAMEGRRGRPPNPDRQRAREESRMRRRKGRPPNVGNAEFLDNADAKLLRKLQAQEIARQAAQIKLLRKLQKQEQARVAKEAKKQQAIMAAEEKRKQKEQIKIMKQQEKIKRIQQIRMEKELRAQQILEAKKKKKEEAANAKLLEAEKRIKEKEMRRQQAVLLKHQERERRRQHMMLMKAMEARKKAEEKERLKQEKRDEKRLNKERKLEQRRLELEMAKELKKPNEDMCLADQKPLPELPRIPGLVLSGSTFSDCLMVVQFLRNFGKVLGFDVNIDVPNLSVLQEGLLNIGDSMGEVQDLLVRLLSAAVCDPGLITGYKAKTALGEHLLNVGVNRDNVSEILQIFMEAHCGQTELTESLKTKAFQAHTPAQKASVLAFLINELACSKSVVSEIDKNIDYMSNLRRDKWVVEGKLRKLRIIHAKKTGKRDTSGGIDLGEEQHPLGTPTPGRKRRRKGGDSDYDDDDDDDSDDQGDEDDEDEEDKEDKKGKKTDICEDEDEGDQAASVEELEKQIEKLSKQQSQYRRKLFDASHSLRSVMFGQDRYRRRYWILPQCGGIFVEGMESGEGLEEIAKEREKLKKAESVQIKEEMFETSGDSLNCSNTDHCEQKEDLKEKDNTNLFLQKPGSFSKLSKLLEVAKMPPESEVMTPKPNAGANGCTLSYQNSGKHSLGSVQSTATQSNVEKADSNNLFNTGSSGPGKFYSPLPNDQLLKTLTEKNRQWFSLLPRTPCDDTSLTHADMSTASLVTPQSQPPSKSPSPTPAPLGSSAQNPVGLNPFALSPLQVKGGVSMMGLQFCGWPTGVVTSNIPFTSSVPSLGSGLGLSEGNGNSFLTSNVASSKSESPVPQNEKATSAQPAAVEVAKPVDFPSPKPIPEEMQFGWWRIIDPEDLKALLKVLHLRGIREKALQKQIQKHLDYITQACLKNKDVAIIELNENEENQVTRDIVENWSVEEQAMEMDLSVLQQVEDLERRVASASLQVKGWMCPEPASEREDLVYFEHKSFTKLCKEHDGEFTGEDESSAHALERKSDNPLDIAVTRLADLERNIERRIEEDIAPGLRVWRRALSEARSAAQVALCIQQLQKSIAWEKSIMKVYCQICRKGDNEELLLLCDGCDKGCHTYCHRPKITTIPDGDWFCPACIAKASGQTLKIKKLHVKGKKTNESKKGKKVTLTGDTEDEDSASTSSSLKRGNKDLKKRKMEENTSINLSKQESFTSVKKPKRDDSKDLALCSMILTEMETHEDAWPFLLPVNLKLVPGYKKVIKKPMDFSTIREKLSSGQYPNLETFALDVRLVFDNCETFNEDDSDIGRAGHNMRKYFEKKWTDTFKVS
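BAZ2B (50 nM) with biotin-H3(5-23)K14Ac peptide (50 nM) in PBS pH 7.4, 0.01% Tween-20, preformed 30 min, then compound 30 min at room temperature; top concentration 110uM. AlphaScreen streptavidin donor/nickel chelate acceptor beads (10 ug/mL final), 20 min dark, signal read.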
JMJD2A Tudor – inhibitors of human JMJD2A Tudor domain. AlphaScreen JMJD2A-Tudor / H3K4me3 peptide binding. 390,000 tested, 4.4% active. Potency, µM (highest dose often 114 µM), hits mostly inhibitors; note: nearly all actives have a fitted effect of over 50% in size
PLK1 PBD inh – blocks phosphopeptide binding to human PLK1 polo-box domain. Plk1 PBD binding of FITC phosphopeptide, fluorescence polarization. Potency, µM, most hits filed as inhibitors. 360,000 tested, 2.8% active; note: series mostly up to about 57 µM; nearly all actives have a fitted effect of over 65% in size
PI5P4Ka inh – PI5P4K alpha (human) kinase inhibition; max response, %; P48426; AID 652105; PI5P4Kalpha enzyme, ADP-Glo luminescence, 60 min; stronger effect = lower value; 330,000 tested, 1.2% active; active = max response of -50% or lower; inconclusive = between -30% and -50%; inactive = -30% or higher; note: value at the top dose of about 77 µM
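qHTS, 1536-well: enzyme/substrate mix, compound by pin tool, 5 microM ATP final; RT 60 min; ADP-Glo reagents 1 (45 min) then 2 (30 min); luminescence.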
G9a inh – inhibitors of human histone lysine methyltransferase G9a | Q96KQ7 | G9a H3K9 monomethylation, AlphaScreen, 2 h | Potency, µM (titrated, usually from 102 µM), most hits filed as inhibitors | 350,000 tested, 8.8% active | AID 504332; note: nearly all actives have a fitted effect of over 75% in size
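G9a (20 nM) preincubated 15 min RT with compounds, then 500 nM biotinylated H3K9 peptide and 20 uM SAM added; 2 h RT reaction. Monomethyl-H3K9 product detected by AlphaScreen with anti-H3K9me1 antibody, streptavidin donor and anti-rabbit IgG acceptor beads.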
Hits are given with their value; – = inactive; ? = inconclusive; · = no result shown; [ ] = dose if it differs, or a comment. Unless noted, calls come from the whole dose curve; as a rule, active = well fitted curve in the direction sought with a large enough effect; inconclusive = small, poorly fitted or top-dose-only effect, or another doubt; inactive = no such curve, though single readings can be large; an effect the other way counts as inactive or inconclusive.

SMILES | HP1b binding inh | BAZ2B inh | JMJD2A Tudor | PLK1 PBD inh | PI5P4Ka inh | G9a inh
COc1cc2[nH]c(=O)n(Cc3ccc(C(=O)N4CCN(c5cc(Cl)ccc5C)CC4)cc3)c(=O)c2cc1OC | – | ? | – | · | · | –
S=C(NC1CCCCC1)N1CCn2cccc2C1c1cccnc1 (stereo unspecified) | – | ? | – | – | – | 70.8µM
C#CCOCCOCCOCCNc1nc(N2CCN(C(=O)[C@H]([C@@H](C)CC)n3cc([C@@H](N)CC(C)C)nn3)CC2)nc(N2CCN(C(=O)[C@H](Cc3cc4ccccc4[nH]3)n3cc([C@@H](N)C(C)CC)nn3)CC2)n1 (stereo partly specified) | · | 50.1µM | · | · | · | –[12.7 µM]
CC[C@H]1NC(=O)c2cc(S(N)(=O)=O)c(Cl)cc2N1 | · | · | · | · | · | –[21.5 µM]
CCN(C(=O)CSc1nncs1)c1c(N)n(Cc2ccccc2)c(=O)[nH]c1=O | – | – | – | – | – | 14µM
COc1ccc(NC(=O)O/N=C2/CCCc3ccc(OC)cc32)cc1 | – | – | 14µM | 15µM | – | –
CC1(C(=O)NS(=O)(=O)Cc2cccc(Cl)c2)CCN1C(=O)Cc1ccc(-c2ccccc2)cc1 (stereo unspecified) | · | · | · | 67µM | – | ·
Cc1ccc(C(=O)O/N=C(\N)c2ccccn2)c(C)c1 | – | – | – | – | -57 | –
CC(Sc1nnc(-c2cccnc2)n1N)C(=O)NCCC1=CCCCC1 (stereo unspecified) | – | – | – | – | – | 56µM
Cc1nc(Nc2ccccc2Cl)sc1C(=O)Nc1ccccc1 | – | ? | – | – | – | 28µM
CCN(CC)c1ccc2c(-c3ccc(S(=O)(=O)O)cc3S(=O)(=O)[O-])c3ccc(=[N+](CC)CC)cc-3oc2c1 | 45µM | 7.9µM | ? | 6.7µM | -51 | 40µM
COc1ccc2cc3cc(C(=O)N4CCN(c5cccc(Cl)c5)CC4)sc3nc2c1 | – | – | – | · | · | –
CCCOc1ccc(C(=O)Nc2ccc(NC(=O)c3ccccc3)c(C)c2)cc1 | – | – | – | · | · | ?
O=C(c1ccco1)N1CCCC(c2nc3c(nnn3Cc3ccc(F)cc3)c(=O)[nH]2)C1 (stereo unspecified) | – | – | – | – | ? | –
CCc1nc2ccc(C(=O)Nc3cccc(OC)c3)cn2c1N(C)Cc1ccc(OC)cc1 | · | · | · | – | – | ·
Cc1cc(C)nc(NS(=O)(=O)c2ccc(N=Cc3c(C)[nH]n(-c4ccccc4)c3=O)cc2)n1 | – | – | 79µM | 27µM | – | –
C#CCn1cc(/C=N/NC(=O)COc2cccc3cccnc23)c2ccccc21 | – | ? | ? | – | – | 3.2µM
Cc1ccc(-n2ncc(C(=O)NCCCN3CCc4ccccc4C3)c2C2CCN(C(=O)OC(C)(C)C)CC2)c(C)c1 | – | – | – | · | · | ?
CCCCC(=O)N(c1ccc(C(=O)O)cc1)c1nc(-c2ccc(Cl)cc2)c(CC)s1 | – | – | – | 26.7µM | – | ?
Cc1cccc(NC(=O)CSc2cn(CC(=O)N3CCOCC3)c3ccccc23)c1C | – | ? | – | · | · | –
COc1ccc(N2CCN(C(=O)COC(=O)c3oc4ccccc4c3C)CC2)cc1 | – | ? | ? | – | – | ?
Cc1ccccc1N1C(S)=C(C#N)C(=O)NC1c1cccs1 (stereo unspecified) | – | ? | – | ? | – | 7.9µM
CCOC(=O)c1ccccc1NC(=O)c1sc2ncn(Cc3cccc(F)c3)c(=O)c2c1C | – | – | – | · | · | –
Cn1c(CSCc2ccc(F)cc2)n[nH]c1=S | – | – | 28µM | – | – | ·
CCCCNc1c(-c2ccc(SC(C)CC)c(OC)c2)nc2ccc(C)cn12 (stereo unspecified) | – | 50µM | ? | – | – | –[2.33 µM]
SMILES | HP1b binding inh | BAZ2B inh | JMJD2A Tudor | PLK1 PBD inh | PI5P4Ka inh | G9a inh
CN(C)c1oc(-c2ccccc2Cl)nc1S(=O)(=O)c1ccccc1 | – | ? | ? | – | – | 79µM
COc1ccc(CCNC(=O)C(F)(F)F)cc1S(N)(=O)=O | · | · | · | – | – | ·
O=C(COc1ccccc1Cl)NCc1ccco1 | – | – | – | – | – | –
CCCC[C@@H]1CNC(=S)N1CCC12CC3CC(CC(C3)C1)C2 | – | – | – | – | – | –
Cc1ccc(C(=O)Nc2ccccc2)cc1S(=O)(=O)Nc1ccc(Br)cc1 | – | – | – | · | · | –
COc1cc(NC(=O)CCc2ccccc2)nc(OC)n1 | – | – | – | – | · | –
O=C(C1CCN(S(=O)(=O)c2ccccc2)CC1)N1CCCCCC1 | – | – | – | – | – | ·
O=C(CCCN1C(=O)C(c2ccccc2)Oc2cccnc21)Nc1cccc(F)c1 (stereo unspecified) | – | – | – | – | – | –
Cc1ccc(C)c(OCC(=O)OCC(=O)Nc2c(C)nn(-c3ccccc3)c2C)c1 | – | – | – | – | – | ?
COC(=O)C1=C(C)N(Cc2ccccc2)C(=NCCc2c[nH]c3ccccc23)N[C@H]1c1cccc(F)c1 | – | · | ? | – | – | ·
Cc1ccccc1C(=O)NC(=S)NCc1cccnc1 | – | – | – | – | – | ?
CC(=O)N/C(=C\c1ccc(C)o1)C(=O)NCc1ccccc1 | – | – | – | – | – | 70.8µM
Cc1ccccc1-n1c(SCC(=O)c2c(N)n(C3CC3)c(=O)[nH]c2=O)nnc1N1CCOCC1 | – | – | – | – | – | 10µM
Cc1sc2nc(CSCC(=O)N(C)CC(=O)Nc3ccc(F)cc3)[nH]c(=O)c2c1C | – | – | – | ? | – | 50µM
Cc1cccc(C2Nc3ccccc3C(=O)N2CCc2ccccc2)n1 (stereo unspecified) | – | – | – | – | · | –
CC(=O)NC1C(=O)N(CCN2CCOCC2)c2ccc(Cl)cc21 (stereo unspecified) | ? | 8.9µM | 13µM | – | – | 32µM
CC1CCN(S(=O)(=O)c2ccc3c(c2)N(CC(=O)NCCCN2CC(C)CC(C)C2)C(=O)CS3)CC1 (stereo unspecified) | – | – | – | – | – | –
COc1ccc(CCNC(=O)CC(C)(C)CC2=NS(=O)(=O)c3ccccc3N2)cc1OC | – | – | – | – | – | ·
CC(c1nccs1)N(C)C(=O)c1cn(Cc2cccc3ccccc23)nn1 (stereo unspecified) | – | – | – | – | – | –
Cc1c2cnccc2c(C)c2c1oc1ccccc12 | – | · | – | – | – | ·
c1ccc(NCCc2ccccn2)cc1 | – | · | – | – | – | ·
COc1ccc(/C=C2\CN(Cc3ccccc3)C/C(=C\c3ccc(OC)cc3OC)C2=O)c(OC)c1 | ? | 25µM | ? | – | – | 14µM
CCOc1cc(/C=N/NC(=O)c2cccs2)cc([N+](=O)[O-])c1O | – | ? | –[11.4 µM] | ? | ? | ?
Cc1c(C(=O)NCc2ccc3c(c2)OCCO3)sc(=O)n1Cc1ccc(S(=O)(=O)N(C)C)cc1 | · | · | · | – | – | ·
COC(=O)c1ccc(C2NC(c3ccc4c(c3)OCO4)=CC(c3ccccc3O)N2)cc1 (stereo unspecified) | – | · | – | · | · | ·
